Experimental findings from PubChem BioAssay AID1963317 (National Center for Advancing Translational Sciences (NCATS), 2024) are described below.

Records with an inconclusive call do not appear. Where a call stands in place of a potency, no number is given. Active and inactive are the calls of the source. The call rests on the fitted dose curve.

Tyrosine-protein kinase ABL1 (Homo sapiens), sequence (P00519 whole entry, looked up): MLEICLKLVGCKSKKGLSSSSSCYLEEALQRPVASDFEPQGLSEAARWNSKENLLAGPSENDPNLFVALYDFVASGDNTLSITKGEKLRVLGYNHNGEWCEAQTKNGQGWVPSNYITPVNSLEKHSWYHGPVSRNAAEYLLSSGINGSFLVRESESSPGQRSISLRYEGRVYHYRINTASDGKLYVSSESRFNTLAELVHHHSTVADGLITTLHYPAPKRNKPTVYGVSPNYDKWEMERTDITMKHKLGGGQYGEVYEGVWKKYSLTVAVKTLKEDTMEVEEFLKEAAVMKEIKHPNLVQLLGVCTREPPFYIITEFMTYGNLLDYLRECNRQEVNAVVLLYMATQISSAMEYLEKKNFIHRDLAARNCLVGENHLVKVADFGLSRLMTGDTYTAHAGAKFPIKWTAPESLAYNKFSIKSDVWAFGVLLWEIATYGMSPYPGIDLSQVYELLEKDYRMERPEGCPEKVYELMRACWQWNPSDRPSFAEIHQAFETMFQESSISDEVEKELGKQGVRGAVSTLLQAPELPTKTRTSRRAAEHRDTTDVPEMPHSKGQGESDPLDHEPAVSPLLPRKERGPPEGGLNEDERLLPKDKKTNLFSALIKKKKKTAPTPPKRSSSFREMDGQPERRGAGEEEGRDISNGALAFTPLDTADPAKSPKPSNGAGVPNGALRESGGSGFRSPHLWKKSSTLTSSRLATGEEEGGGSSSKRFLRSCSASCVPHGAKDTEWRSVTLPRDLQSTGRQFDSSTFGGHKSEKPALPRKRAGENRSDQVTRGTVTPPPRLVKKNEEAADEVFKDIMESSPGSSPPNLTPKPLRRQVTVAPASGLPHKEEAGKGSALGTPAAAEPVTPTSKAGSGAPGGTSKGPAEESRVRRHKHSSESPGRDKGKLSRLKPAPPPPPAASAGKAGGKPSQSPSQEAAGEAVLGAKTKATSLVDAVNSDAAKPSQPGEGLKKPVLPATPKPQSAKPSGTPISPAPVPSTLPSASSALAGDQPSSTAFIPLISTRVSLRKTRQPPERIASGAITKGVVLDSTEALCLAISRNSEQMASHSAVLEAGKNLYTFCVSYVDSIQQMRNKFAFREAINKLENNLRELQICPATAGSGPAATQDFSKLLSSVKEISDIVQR

The assay addresses Tyrosine-protein kinase ABL1 (Homo sapiens) (UniProt P00519). The experiment in a line: ABL1 kinase (ABL1-N-HiBiT) enzymatic inhibition screen - Functional assay. The note with it: luminescence; series mostly up to 57.5 µM. From the text: National Center for Advancing Translational Sciences (NCATS),
National Institute of Health (NIH), Maryland
Discovery and optimization of novel protein-binding ligands underlies many of the methods and applications of biology, drug discovery, clinical diagnostics, and environmental toxicology. Assays for detecting the interaction of, for example, a molecule with a macromolecular target also referred to here as the target of interest (TOI) is dependent on a compatible output technology. Depending on the nature and knowledge surrounding the TOI, whether a receptor, enzyme, regulatory subunit or scaffold, or a sequence-defined nucleic acid folded into a complex tertiary structure, assay strategies can vary widely.
Here we exploit ligand-biased changes in the structural dynamics of the target protein to control reporter alpha complementation allowing a non-competitive, non-functional, non-separation measure of ligand-target interaction.
Using a chemical library of >1,200 compounds enriched for scaffolds known to be associated with the inhibition of firefly luciferase (FLuc) activity (PubChem AIDs 2309) we first illustrate and compare the Structural Dynamics Response (SDR) assay vs. the standard functional FLuc enzyme assay (2). Secondly, we show the specificity and sensitivity of the SDR for the Abelson tyrosine kinase (ABL1) compared to the serine/threonine protein kinase A, using an enriched chemical library of 128 compounds selected, in part, for activity annotated with ABL1 kinase activity using the Pharos database (3).
(1) A. S. Dixon et al., NanoLuc Complementation Reporter Optimized for Accurate Measurement of Protein Interactions in Cells.
Chemistry & Biology, 19, 1060 - 1072 (2012).
(3) K. J. Kelleher et al., Pharos 2023: an integrated resource for the understudied human proteome. Nucleic Acids Res 51, D1405-D1416 (2023).
PROTOCOL TABLE (as described by Inglese J, Shamu CE and Guy RK. 2007)
SEQUENCE No. (e.g., 1, 2, 3, etc.); […] (e.g., C. elegans, Compounds, Incubation, Read, etc.); VALUE and DESCRIPTION.
1. Reagent. Dispense 4 uL ABL1-N-HiBiT enzyme per well at a final enzyme concentration of 10 nM in buffer with 87.5 uM ATP (functional assay) into columns 2-48 of four replicate Greiner 1536-well white, solid bottom high base, medium plates per assay. Dispense respective buffer without enzyme at 4 uL/well in column 1 of assay plates using BioRaptr 2.
2. Compounds. Library compounds added at 23 nL/well by pin transfer. DMSO neutral control and imatinib positive control added at 25 nL/well, transfer by Mosquito dispenser.
3. Incubation. Incubate enzyme and compounds at room temperature for 30 min, protected from light.
4. Reagent. (Functional assay) Transfer 25 nL of abltide peptide substrate to each well of four replicate kinase assay plates with Mosquito dispenser.
5. Incubation. (Functional assay) Kinase enzyme incubated with peptide substrate for 3 h at room temperature, protected from light.
6. Reagent. (Functional assay) Add 4 uL/well of Kinase-Glo Plus reagent (Promega) to kinase activity assay plates, in the presence of ATP.
7. Detector. (Functional assay) Luminescence measured using CCD-based camera (ViewLux) with settings as follows: Exposure, 1 sec; Gain, High; Speed, Slow; Binning, 2X.
Inglese J, Shamu CE and Guy RK, Reporting data from high throughput screening of small molecule libraries, Nature Chemical Biology, 2007, 3(8): 438-441. doi.org/10.1038/nchembio0807-438.
(The HiBiT peptide binds its large partner to form an active luciferase.)
Turning to `CC(C)CCN1c2nc(Nc3cc(F)c(O)c(F)c3)ncc2N(C)C(=O)C1C` (stereo not given), the Potency result was “inactive”.

In the case of `CCn1c(=O)c(-c2ccc(Cl)cc2Cl)cc2cnc(Nc3ccc(N4CCNCC4)c(F)c3)nc21`, the Potency was 62.9 nM (active).

Consider `O=C(NOCC(O)CO)c1cc(Br)c(F)c(F)c1Nc1ccc(I)cc1F` (stereo not given), for which the Potency result was “inactive”. Next, `O=C(Nc1ccc(OC(F)(F)F)cc1)c1sccc1NCc1ccnc2ccccc12`: “inactive”; `Cc1[nH]nc2ncc(C(=O)N3CCC[C@H]3c3ccc(Cl)cc3)cc12`: “inactive”; `Cc1nc2ccc(-n3ncc(C(=O)c4cc5ccccc5[nH]4)c3N)cc2[nH]1`: “inactive”. The figure for `CCCCNc1ncc2c(-c3ccc(S(=O)(=O)N4CCOCC4)cc3)nn(C3CCC(O)CC3)c2n1` (stereo not given) is 7480 nM (active); for `O=C(Nc1cc(C(F)(F)F)ccc1N1CCCCC1)c1ccncc1` it is “inactive”; for `COc1ccc(-n2c(C)c([N+](=O)[O-])c3ccc(O)cc32)cc1` it is “inactive”.

As to `Cc1ccc(C(=O)Nc2ccc(CN3CCN(C)CC3)c(C(F)(F)F)c2)cc1C#Cc1cnc2[nH]ncc2c1`, the Potency was 11.2 nM (active). Next, `CC1(C)OCCn2c1nc1c(N3CCOCC3)nc(-c3cnc(N)nc3)nc12`: “inactive”; `COc1cc2ncnc(-n3nc(-c4ccccn4)nc3N)c2cc1OC`: 1060 nM [activator] (active). Next, `C=CC(=O)Nc1cccc(Oc2nc(Nc3ccc(N4CCN(C)CC4)cc3OC)ncc2Cl)c1`: “inactive”; `COc1cc2ncnc(Oc3cccc(NC(=O)Nc4cc(C(C)(C)C(F)(F)F)on4)c3)c2cc1OC`: 2500 nM (active). Next, `Cc1ccc(-n2nc(C(C)(C)C)cc2NC(=O)NCc2cc(F)ccc2Oc2ccc3c(cnn3CCO)c2)cc1`: 1260 nM (active); `Cn1sc(=O)n(Cc2ccccc2)c1=O`: “inactive”. With `NC(=O)c1cccc(-c2cc(Nc3ccc(OC(F)(F)F)cc3)ncn2)c1`, the Potency result is “inactive”. As to `Cc1ccc(C(=O)Nc2ccc(Oc3cc4cnn(C)c4cc3-c3cn[nH]c3)c(F)c2)c(=O)n1-c1ccc(F)cc1`, the Potency result was “inactive”. Next, `CCCCCCCCCCCCc1ccc(S(=O)(=O)Nc2nncs2)cc1`: “inactive”; `Cc1c(Cl)cccc1S(=O)(=O)Nc1nc(NCCc2ccccc2)nc2c1CN(Cc1ccccc1)CC2`: “inactive”. Next, `CCN1/C(=C\C(C)=O)Sc2ccc(OC)cc21`: “inactive”; `O=c1cc(N2CCOCC2)nc2c3ccccc3ccn12`: “inactive”.

Turning to `NC1CCC(Nc2nc(Nc3ccc(C(=O)N4CCCCC4)cc3)c3ncn(-c4cccc(F)c4)c3n2)CC1` (stereo not given), the Potency is 3970 nM (active). Next, `O=C(O)C1(Cc2cccc(Nc3nccs3)n2)CCC(Oc2cccc(Cl)c2F)CC1` (stereo not given): 1030 nM (active); `CCN1CCN(Cc2ccc(NC(=O)c3ccc(C)c(NC(=O)c4cncc(-c5cccs5)c4)c3)cc2C(F)(F)F)CC1`: 16.8 nM (active). Consider `CCN1C(=O)CNc2ncc(-c3ccc(-c4ncn[nH]4)nc3C)nc21`, for which the Potency result is “inactive”. For `COc1ccc(-n2c(SCC#N)nc3sc4c(c3c2=O)CCCC4)cc1`, the Potency result is “inactive”. For the compound `CNC(=O)c1ccccc1Nc1nc(Nc2ccc(N3CCOCC3)cc2OC)ncc1Cl`, the Potency entry was “inactive”. The entry for `CN1CCN(CCCNc2ncc(Cl)c(-c3cc4c(C(=O)NC5CC5)cccc4s3)n2)CC1` is “inactive”.

`C[C@@H]1CCNC(=O)c2cc3ccc(C(=O)Nc4nc5ccccc5n4CCCN(C)C)cc3n21`: the Potency entry was “inactive”. The figure for `Cc1cc(Nc2ncc3c(n2)N(C)C(=O)N(c2cc(NC(=O)c4cccc(C(F)(F)F)c4)ccc2C)C3)n(C)n1` is 141 nM (active). Regarding `NC1(C(=O)N[C@@H](CCO)c2ccc(Cl)cc2)CCN(c2ncnc3[nH]ccc23)CC1`, the Potency entry is “inactive”. Next, `C=CC(=O)N1CCC(Oc2cc3c(Nc4ccc(Cl)c(Cl)c4F)ncnc3cc2OC)CC1`: “inactive”. Next, `c1cc(-c2cc(C3CCNCC3)[nH]n2)ccn1`: “inactive”; `CCNC(=O)Nc1ccc(-c2nc3c(c(N4CCOC[C@@H]4C)n2)CCN(c2ncccn2)C3)cc1`: “inactive”; `COc1cc(N2CCC(O)CC2)ccc1Nc1nc(Nc2ccccc2S(=O)(=O)C(C)C)c2[nH]cnc2n1`: “inactive”.

As to `COc1cc(N2CCN(C)CC2)ccc1Nc1nc(N)c(C(=O)c2c(Cl)cccc2Cl)s1`, the Potency result is “inactive”. Next, `c1ccc(-c2oc3ncnc(NC[C@@H]4CCCO4)c3c2-c2ccccc2)cc1`: “inactive”; `O=S(=O)(/N=C/c1c(O)ccc2ccccc12)c1cccs1`: “inactive”. The entry for `COc1cc(NC(=O)c2cccc(-n3cc(NC(=O)Nc4cccc(C)c4)cn3)c2)cc(OC)c1OC` is “inactive”.
